Drawing on ChEMBL document CHEMBL3988442, “University of Dundee, Small-Polar-MMV Screening Library” (2021), this text covers Percent Effect for 39 molecules.

Molecules are shown by their SMILES. Measured potencies and affinities stand elsewhere.

Protein translocase subunit SecA (Escherichia coli (strain K12)), sequence (P10408 whole entry): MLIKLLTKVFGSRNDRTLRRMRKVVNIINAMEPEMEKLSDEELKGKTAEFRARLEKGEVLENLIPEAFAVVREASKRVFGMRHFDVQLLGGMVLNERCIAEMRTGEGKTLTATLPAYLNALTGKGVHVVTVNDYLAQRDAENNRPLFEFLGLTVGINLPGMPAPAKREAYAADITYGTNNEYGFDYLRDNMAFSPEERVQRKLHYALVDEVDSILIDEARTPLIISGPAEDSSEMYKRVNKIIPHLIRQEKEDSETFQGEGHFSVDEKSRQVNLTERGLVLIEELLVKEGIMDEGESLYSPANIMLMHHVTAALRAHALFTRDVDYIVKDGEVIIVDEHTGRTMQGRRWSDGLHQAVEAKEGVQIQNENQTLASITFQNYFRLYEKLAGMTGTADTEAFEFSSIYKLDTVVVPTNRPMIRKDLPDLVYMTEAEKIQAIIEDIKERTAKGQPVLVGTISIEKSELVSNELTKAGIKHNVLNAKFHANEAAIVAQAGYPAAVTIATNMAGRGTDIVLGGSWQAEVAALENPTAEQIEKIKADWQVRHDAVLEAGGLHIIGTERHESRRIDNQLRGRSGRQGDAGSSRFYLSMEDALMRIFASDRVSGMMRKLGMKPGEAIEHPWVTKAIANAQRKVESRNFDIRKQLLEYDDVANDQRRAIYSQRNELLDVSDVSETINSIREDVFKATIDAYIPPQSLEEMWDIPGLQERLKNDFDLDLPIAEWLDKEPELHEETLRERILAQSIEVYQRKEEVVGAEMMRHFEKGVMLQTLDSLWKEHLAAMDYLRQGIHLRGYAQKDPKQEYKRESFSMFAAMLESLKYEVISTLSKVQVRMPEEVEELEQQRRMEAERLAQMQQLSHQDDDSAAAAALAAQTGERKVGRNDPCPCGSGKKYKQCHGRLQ

The first assay concerns the target Protein translocase subunit SecA (Escherichia coli (strain K12)) (UniProt P10408). Kind of assay: Assay to Identify E. coli SecA ATPase Inhibitors. It is filed as functional. As to conditions: 30 µM. More on the design: scale not given: direction of the effect not stated beside the values.
Consider `Cc1nc(CN2C(=O)COC3(CCN(Cc4ccco4)CC3)C2C)cs1` (centres undefined), for which the Percent Effect is -3.92%.

Take `COc1cccc(S(=O)(=O)CCN2CCC3(CC2)OCCO3)c1`: the Percent Effect was -7.81%. `CNC(=O)NC(=O)CN1CCC(c2cccc(F)c2)C1` (centres undefined): the Percent Effect was -1.99%.

For `N#Cc1ccc(CNCC(C(=O)N2CCOCC2)c2ccccc2)cc1` (centres undefined), the Percent Effect was -2.65%. For the molecule `Cc1ccccc1CNc1nc(O)cc(C2CC(=O)N(C)C2)n1` (centres undefined), the Percent Effect stood at 3.9%.

Regarding `COc1cccn(CC(=O)N(C)Cc2ccoc2)c1=O`, the Percent Effect was -7%. The same measure, in the same setting: under `CC(NCc1ccc(F)cc1)c1ccc(OCC(=O)NC2CC2)cc1` (centres undefined) stands -1.43%; under `COc1c(C)cnc(CN2CCCCC2Cn2nc(C)nc2C)c1C` (centres undefined), 0.617%; under `O=C1NCCN1C1CCN(Cc2nc(-c3ccoc3)no2)CC1`, -1.17%. Take `Cc1cnc(N2CCCC3(CCN(Cc4csc(C)n4)C3=O)C2)nc1` (centres undefined): the Percent Effect was -1.53%.

`CCS(=O)(=O)N(C)c1ccc(C(=O)N2CCCC(C)C2)cc1` (centres undefined): the Percent Effect was -2.45%. In the case of `CC(=O)Nc1nc(C(=O)N2CCCC2c2noc(C)n2)cs1` (centres undefined), the Percent Effect is -6.47%. On the same count and under the same terms, under `Cc1cccc(NC(=O)N2CCCn3cnc(CN4CCCC4)c3C2)c1` stands -3.65%.

Consider `Cc1cc(C(F)(F)F)nn1CC(C)C(=O)Nc1ccncc1` (centres undefined), for which the Percent Effect was -6.4%. Consider `CNC(=O)c1ccc(OC2CCN(S(C)(=O)=O)CC2)c(Cl)c1`, for which the Percent Effect is -2.46%.

As for `Cc1nnc(N2C[C@H](C(=O)NCC3CC3)[C@@H]3CCO[C@@H]3C2)s1`, the Percent Effect amounted to 0.351%. Still for that read-out and setting: under `CCOc1nnc(CNC2CCCN(c3ccc(C)nn3)C2)s1` (centres undefined) stands -2.75%. The same measure, in the same setting: under `CC(C)NC(=O)N1CCN(S(=O)(=O)C2CC2)CC2(CC(=O)N(C)C2)C1` (centres undefined) stands -4.24%; under `Cc1noc(CN2CCN(CC(C)O)CC2)n1` (centres undefined), -0.907%.

The target of the next assay is T1, Ubiquitin-activating enzyme e1, putative (Leishmania donovani (strain BPK282A1)) (UniProt E9BSI1).
T1 sequence (whole entry): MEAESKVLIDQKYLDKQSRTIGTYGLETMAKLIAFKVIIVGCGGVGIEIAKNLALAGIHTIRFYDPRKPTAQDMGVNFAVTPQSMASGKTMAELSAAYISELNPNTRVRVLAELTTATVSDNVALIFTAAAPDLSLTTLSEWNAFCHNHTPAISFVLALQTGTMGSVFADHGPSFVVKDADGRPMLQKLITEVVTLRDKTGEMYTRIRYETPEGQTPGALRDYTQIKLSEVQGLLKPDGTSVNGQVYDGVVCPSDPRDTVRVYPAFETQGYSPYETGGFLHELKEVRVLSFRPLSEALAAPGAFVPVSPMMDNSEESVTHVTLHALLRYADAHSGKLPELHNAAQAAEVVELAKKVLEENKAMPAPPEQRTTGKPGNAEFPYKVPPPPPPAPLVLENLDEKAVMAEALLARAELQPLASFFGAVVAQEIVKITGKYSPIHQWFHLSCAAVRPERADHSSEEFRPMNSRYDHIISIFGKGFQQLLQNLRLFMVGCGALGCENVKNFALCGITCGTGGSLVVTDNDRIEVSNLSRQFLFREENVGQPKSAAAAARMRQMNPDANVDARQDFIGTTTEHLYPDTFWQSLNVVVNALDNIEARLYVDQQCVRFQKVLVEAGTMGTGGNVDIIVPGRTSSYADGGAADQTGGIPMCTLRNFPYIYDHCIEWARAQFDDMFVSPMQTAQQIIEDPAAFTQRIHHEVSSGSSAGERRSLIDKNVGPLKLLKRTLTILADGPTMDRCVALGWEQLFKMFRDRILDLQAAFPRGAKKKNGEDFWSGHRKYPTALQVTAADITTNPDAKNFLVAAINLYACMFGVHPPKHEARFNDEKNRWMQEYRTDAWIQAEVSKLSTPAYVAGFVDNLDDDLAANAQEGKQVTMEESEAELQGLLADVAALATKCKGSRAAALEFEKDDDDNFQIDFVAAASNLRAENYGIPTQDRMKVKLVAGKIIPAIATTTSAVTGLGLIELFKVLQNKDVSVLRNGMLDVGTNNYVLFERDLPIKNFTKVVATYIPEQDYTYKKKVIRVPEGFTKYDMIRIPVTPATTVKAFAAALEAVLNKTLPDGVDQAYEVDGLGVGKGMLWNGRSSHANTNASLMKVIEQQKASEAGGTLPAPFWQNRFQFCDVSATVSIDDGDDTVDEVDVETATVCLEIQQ
Nature of the assay: Leishmania donovani Ubiquitin Activating Enzyme (LdE1). Format: functional. More on the design: scale not given: direction of the effect not stated beside the values. As to conditions: 30 µM.
As for `N#Cc1ccc(N2CCCN(C(=O)CC3CCCO3)CC2)cc1` (centres undefined), the Percent Effect was 5.41%.

As to `O=c1ccc(-c2cccs2)nn1CN1CCN(Cc2ccccc2)CC1`, the Percent Effect was -1.33%.

For `Cc1ccc(C(=O)NS(=O)(=O)c2cc(Cl)ccc2Cl)c(=O)[nH]1`, the Percent Effect came to 5.41%. As to `Cc1nccn1C1CCCN(C(=O)c2cc(O)nc3ccccc23)C1` (centres undefined), the Percent Effect is 12.7%. Still for that read-out and setting: the figure for `CCCc1n[nH]c(C2CN(C(=O)c3cc(F)ccc3OC)CCO2)n1` (centres undefined) is 7.89%; for `Cc1cnn(CC2CCCN2CCCc2nc3ccccc3o2)c1` (centres undefined) it is 13.5%. Consider `CC(=O)N1CC(Cc2nccc3ccn(C)c23)C1`, for which the Percent Effect was found to be 24%. Regarding `CC(c1ccc(Cl)cc1)N1CCN(CCNS(C)(=O)=O)CC1` (centres undefined), the Percent Effect was -2.7%.

In the case of `CCn1ccnc1-c1nc2cc(S(=O)(=O)N3CCCC3)ccc2n1C`, the Percent Effect came out at 0%. Same read-out and setting: the figure for `Cc1ccc(CNCc2ccc(-n3nc(C)cc3C)nc2)cc1` is 13.2%; for `CC(C)Oc1cccc(C(=O)C2CCCN(C(=O)c3ccccn3)C2)c1` (centres undefined) it is 0%; for `CCCS(=O)(=O)N1CCOCC2(CCN(c3ccccn3)C2)C1` (centres undefined) it is 1.33%. On to `CC(C)Oc1cccc(CNC(=O)NC(C)(C(=O)O)c2ccco2)c1` (centres undefined), for which the Percent Effect is 13.2%. The same measure, in the same setting: the figure for `O=C(Nc1cccc(CN2CCOC2=O)c1)N1CCSCC1` is 12.5%; for `Cc1cc(C)cc(NC(=O)CN2CCCC(n3cncn3)C2)c1` (centres undefined) it is 8.11%. Turning to `Cc1ncsc1CN1CC[C@H]2C(=O)N(c3ccccc3)CCO[C@H]2C1`, the Percent Effect was found to be 10.7%. Take `CCc1nccn1C1CCCN(C(=O)c2ccc3c(c2)OCO3)C1` (centres undefined): the Percent Effect was -2.6%. With `CCN(CC)CC(=O)NCCc1csc(N2CCCC2)n1`, the Percent Effect is -2.67%. Take `COc1cc(NC(=O)c2cc(C)sc2C)c(C(=O)N(C)C)cc1OC`: the Percent Effect worked out at 7.79%. Still for that read-out and setting: the figure for `O=C(Cn1ccc2sccc2c1=O)NCc1ccc2c(c1)OCO2` is 5.2%.

As to `Cc1nc(CN2C(=O)COC3(CCN(Cc4ccco4)CC3)C2C)cs1` (centres undefined), the Percent Effect worked out at 2.74%. Same read-out and setting: under `COc1cccc(S(=O)(=O)CCN2CCC3(CC2)OCCO3)c1` stands 2.67%; under `CNC(=O)NC(=O)CN1CCC(c2cccc(F)c2)C1` (centres undefined), 0%. Same read-out and setting: the figure for `N#Cc1ccc(CNCC(C(=O)N2CCOCC2)c2ccccc2)cc1` (centres undefined) is 10.4%; for `Cc1ccccc1CNc1nc(O)cc(C2CC(=O)N(C)C2)n1` (centres undefined) it is 6.76%. For the molecule `COc1cccn(CC(=O)N(C)Cc2ccoc2)c1=O`, the Percent Effect is -5.48%. On the same count and under the same terms, the figure for `CC(NCc1ccc(F)cc1)c1ccc(OCC(=O)NC2CC2)cc1` (centres undefined) is 6.33%; for `COc1c(C)cnc(CN2CCCCC2Cn2nc(C)nc2C)c1C` (centres undefined) it is 17.7%; for `O=C1NCCN1C1CCN(Cc2nc(-c3ccoc3)no2)CC1` it is 5.2%.

As for `Cc1cnc(N2CCCC3(CCN(Cc4csc(C)n4)C3=O)C2)nc1` (centres undefined), the Percent Effect was found to be 10.7%. Still for that read-out and setting: the figure for `CCS(=O)(=O)N(C)c1ccc(C(=O)N2CCCC(C)C2)cc1` (centres undefined) is 4.17%; for `CC(=O)Nc1nc(C(=O)N2CCCC2c2noc(C)n2)cs1` (centres undefined) it is -5.2%; for `Cc1cccc(NC(=O)N2CCCn3cnc(CN4CCCC4)c3C2)c1` it is 8.11%. Same read-out and setting: under `Cc1cc(C(F)(F)F)nn1CC(C)C(=O)Nc1ccncc1` (centres undefined) stands 6.67%; under `CNC(=O)c1ccc(OC2CCN(S(C)(=O)=O)CC2)c(Cl)c1`, 4.17%.
